Tb PGK inh – blocks T. brucei phosphoglycerate kinase. 380,000 compounds, 0.043% hits. P07378. PGK/GAPDH coupled, Kinase-Glo luminescence, 60 min. Potency, µM (top dose mostly 57.5 µM), for inactives: top-dose activity change, negative = inhibition, actives largely listed as inhibitors; also: potency is read from the fitted curve at half-maximal effect; nearly all actives have a fitted effect of over 60% in size
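Luminescent ATP detection (Kinase-Glo Plus) follows a 60-minute room-temperature incubation, with wells lacking PGK as controls. Buffer: 100 mM TEA (pH 7.6), 5 mM MgCl2, 0.01% Tween-20. Coupling enzyme GAPDH (100 nM final) supplies unstable 1,3-BPG in-well.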
PI4K2A block – blocks human PI4K2A kinase activity. AID 1346378. purified PI4K2A, ADP-Glo luminescence, 1 h; hits give low values. 420,000 compounds, 0.13% hits. activity change, negative = inhibition, % at 76.9 µM; in the data active = activity change below about -50%; inconclusive = mostly about -30% to -49%;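 also: -100% = wells without enzyme as full effect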
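Compounds are screened against recombinant PI4K2A using PI as substrate and ATP, the latter dispensed at 300 microM. Reactions run one hour at ambient temperature before ADP-Glo detection; full inhibition defined by wells lacking enzyme.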
Tb PFK inh – inhibitors of T. brucei phosphofructokinase; T. brucei PFK, ADP-Glo luminescence; Potency, µM (doses to about 57.5 µM), for the others: at the top dose activity, negative = inhibition, hits mostly inhibitors; 330,000 compounds, 0.17% hits; AID 485367;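 also: potency is read from the fitted curve at half-maximal effect; 0% = uninhibited 1x PFK enzyme wells and -100% = no-enzyme wells; nearly all actives have a fitted effect of over 60% in size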
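Luminescent ADP detection (ADP-Glo, two-step: ATP depletion then ADP-to-ATP conversion for luciferase) reported PFK activity after 45 min room-temperature reaction of 1.25 nM enzyme with 0.5 mM F6P and 0.1 mM ATP at pH 8.0.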
PI5P4Ka inh – PI5P4K alpha (human) kinase inhibition; P48426; PI5P4Kalpha enzyme, ADP-Glo luminescence, 60 min; hits give low values; max response, %; 330,000 compounds, 1.2% hits; AID 652105; active = max response of -50% or lower; inconclusive = between -30% and -50%; inactive = -30% or higher; also: value at the top dose of about 77 µM
Target sequence (P48426 whole entry, looked up): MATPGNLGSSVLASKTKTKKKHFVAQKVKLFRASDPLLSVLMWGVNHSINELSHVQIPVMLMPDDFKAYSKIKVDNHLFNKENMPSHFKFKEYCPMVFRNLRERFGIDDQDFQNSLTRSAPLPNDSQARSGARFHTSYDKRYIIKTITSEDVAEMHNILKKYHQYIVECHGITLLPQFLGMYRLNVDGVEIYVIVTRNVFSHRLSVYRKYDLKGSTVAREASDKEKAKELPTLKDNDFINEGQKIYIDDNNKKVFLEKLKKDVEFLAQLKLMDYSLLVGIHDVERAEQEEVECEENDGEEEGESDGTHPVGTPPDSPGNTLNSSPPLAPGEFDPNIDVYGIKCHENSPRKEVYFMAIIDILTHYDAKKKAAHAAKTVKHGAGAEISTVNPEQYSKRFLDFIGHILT
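Human PI5P4Kalpha with substrate in 0.038 M HEPES pH 7.4, 0.28 mM EGTA, 0.1% CHAPS, 5% DMSO; reaction started with 5 microM ATP (final), 60 min at room temperature. ADP formed read by ADP-Glo luminescence.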
Pin1 inh – inhibitors of human Pin1; AID 504891; Potency, µM (series often up to 115 µM), for inactives: top-dose activity, negative = inhibition, actives largely listed as inhibitors; 390,000 compounds, 0.009% hits; Pin1 FP peptide displacement, HiFluor488, 10 min; Q13526; active = well fitted inhibition curve with a large enough effect in the polarisation, with a control signal flat, not every such curve was filed as active; inconclusive = small, poorly fitted or top-dose-only effect, or effect the other way, or a change in a side signal; inactive = no such curve, though single readings can be large or run the other way; the % refers to the polarisation; also: potency is read from the fitted curve at half-maximal effect
Target sequence (Q13526 whole entry, looked up): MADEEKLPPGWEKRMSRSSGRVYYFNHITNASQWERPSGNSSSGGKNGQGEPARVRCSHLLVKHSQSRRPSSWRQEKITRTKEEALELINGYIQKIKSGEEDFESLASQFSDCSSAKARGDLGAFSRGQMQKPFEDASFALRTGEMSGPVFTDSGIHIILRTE
* marks the source's active call; other numbers are inactive results; i = inactive; u = inconclusive; x = not tested or not shown; [ ] = another dose, or the depositor's remark. This excerpt belongs to a sample that is enriched for hits. Unless noted, calls follow the shape of the dose curve; as a rule, active = well fitted curve in the direction sought with a large enough effect; inconclusive = small, poorly fitted or top-dose-only effect, or another doubt; inactive = no such curve, though single readings can be large; an effect the other way counts as inactive or inconclusive. Unless noted, % is scaled to controls: 0 for no effect and ±100 for the full control effect.

SMILES | Tb PGK inh | PI4K2A block | Tb PFK inh | PI5P4Ka inh | Pin1 inh
COc1ccc(OC)c(C2CC(=O)N3CN(c4ccccc4)CSC3=C2C#N)c1 (stereo not drawn) | -3.6% | -10.5 | -18.3% | -85.1* | -0.2%
O=C1c2cc(O)cc(O)c2C(=O)c2c1cc(O)c([C@@H](CO)CCO)c2O | -22.4% | -5.6 | x | -50.5* | 42.7%
C=C[C@H]1CN2CCC1C[C@@H]2C(O)c1ccnc2ccc(OC)cc12 (stereo partly drawn) | x | x | x | x | 1.9%
COC(=O)c1ccc(C2Nc3ccc(/C(C)=N/NC(=O)C(OC)c4ccccc4)cc3C3C=CCC32)cc1 (stereo not drawn) | -6.4% | 2.7 | -0.2% | -65.7* | u
Cc1ccccc1C(=O)N1CCC(Oc2cccnc2)CC1 | x | -3.8 | x | x | x
Cc1[nH][nH]c(=O)c1C(c1ccc(-c2ccc(Cl)c(C(=O)O)c2)o1)c1c(C)[nH][nH]c1=O | -6.7% | -58.9* | 12.2% | -21.7 | u
COc1cc(/C=C2\SC(=Nc3ccccc3)NC2=O)cc(Cl)c1O | -1.1% | 0.5 | 8.0% | -103.9* | u
Cc1c(N2C(=O)c3ccc4c5c(ccc(c35)C2=O)CC4)c(=O)n(-c2ccccc2)n1C | u | -27.4 | u | -63.6* | u
N#Cc1nc(Nc2cccc(-c3ccccc3)c2)nc(NC2CCCC2)n1 | x | x | x | x | 12.4%
Oc1cc(CNCc2ccccc2)c(O)cc1CNCc1ccccc1 | 0.4% | -26.4 | x | -55.9* | u
C[n+]1c(-c2ccccc2)cc2c(=Cc3ccccc3)c3ccccc3n21 | -4.4% | u | x | -50.3* | -0.7%
CCC(=O)OCCNc1cc(Sc2nc3ccccc3s2)c2nonc2c1[N+](=O)[O-] | -8.4% | -7.4 | 2.69µM* | x | u
O=C(O)CSC(=S)N1CCCC1 | -7.8% | 7.3 | 1.5% | 0.1 | -1.8%
CCc1ccc(N=C2NC(=O)/C(=C/c3cc(OC)c(O)c(OC)c3)S2)cc1 | -5.0% | -3.6 | -0.8% | -54.3* | 40.3%
CCC(=O)NC(c1ccco1)c1cc(Cl)c2c(c1O)NCCC2 (stereo not drawn) | x | x | x | x | -0.8%
CCOc1ccccc1-n1nnnc1SCC(=O)NC(=O)NCc1ccco1 | -10.7% | -12.5 | u | x | u
CN(C)c1ccc(C(=C2C=CC(=[N+](C)C)C=C2)c2ccccc2)cc1 | x | -10.2 | x | x | x
COc1ccc(C2CC(=O)N3CN(c4ccccc4F)CSC3=C2C#N)cc1OC (stereo not drawn) | -4.0% | -3.3 | -6.9% | -83.8* | -0.7%
CC(C)[C@@H]1OC(=O)[C@@H]2CCCN2C(=O)[C@H](C)OC(=O)[C@H](C)[C@@H](C(C)C)NC(=O)[C@@H]2CCCN2C(=O)[C@H]([C@H](C)Cc2ccccc2)NC(=O)[C@@H]2CCCN2C(=O)[C@@H](C(C)C)N(C)C1=O | x | -0.3 | x | x | x
C[C@H](CN1CCCC1)C(=O)c1ccc(C(F)(F)F)cc1 | x | -0.8 | x | x | x
O=C(NCCc1ccccc1)C1CCN(c2nc(-c3ccc(Br)cc3)cs2)CC1 | x | x | x | x | 16.4%
N#CC1=C(N)Oc2n[nH]c(-c3cccnc3)c2C1c1ccc([N+](=O)[O-])o1 (stereo not drawn) | -14.6% | -4.8 | 0.3% | -58.9* | u
O=C(Nc1ccc(-c2nc3cccnc3s2)cc1)C1CCCO1 (stereo not drawn) | u | -57.5* | -13.8% | u | -2.7%
O=C(c1ccco1)N1CCN(c2nc(-c3ccc(Br)cc3)cs2)CC1 | x | x | x | x | 2.0%
O[C@@H]([C@H](O)[C@H](O)CBr)[C@H](O)CBr | -8.7% | -3.6 | x | -62.2* | 1.8%
SMILES | Tb PGK inh | PI4K2A block | Tb PFK inh | PI5P4Ka inh | Pin1 inh
C#CCOCCOCCOCCNc1nc(N2CCN(C(=O)CCCCCCCCCCNC(=O)[C@H](CCCCN)n3cc(CCO)nn3)CC2)nc(N2CCN(C(=O)CCCCCCCCCCNC(=O)[C@H](CCCCN)n3cc(CCO)nn3)CC2)n1 | 13.0% | 1.8 | 29.9% | -66.9* | 12.2%
COc1ccc(C(=O)ON=C(C)c2nccs2)cc1 | x | -66.2* | x | u | x
O=C(O)c1cccc(NC(=S)N/N=C/c2ccccc2OCc2cccc(Br)c2)c1 | -6.1% | -7.4 | 6.3% | u | x
CCSc1nc(-c2ccco2)ccc1C#N | -4.8% | -8.9 | -11.6% | -72.9* | 21.6%
COC1=C(Br)C(=O)c2nc(C)ccc2C1=O | u | u | x | -68.0* | x
O=C(CCS(=O)(=O)c1nc(-c2cccs2)cc(C(F)(F)F)n1)Nc1ccc(OC(F)(F)F)cc1 | -20.8% | -68.4* | x | x | -0.7%
O=C(NCC1CN(c2ccc(N3CCOCC3=O)cc2)C(=O)O1)c1ccc(Cl)s1 (stereo not drawn) | x | -0.7 | x | x | x
CC(=O)CC[C@H]1CC[C@]2(CCCN(S(=O)(=O)C3CCCCC3)C2)O1 | x | 7.3 | x | x | x
COc1ccc(OC)c(CCNC(=O)Cn2nc(C)c3c(C)n(-c4ccc(C)cc4)nc3c2=O)c1 | -5.2% | 3.8 | -1.5% | -2.8 | u
Cc1cc2c(s1)c1cnn(Cc3cc(C(F)(F)F)cc(Cl)c3F)c(=O)c1n2C | x | x | x | x | 4.2%
CCN(Cc1ccccc1)c1ccc(Br)cn1 | x | x | x | x | -4.2%
CCCN1CCN(c2cccc(Nc3nn4c(=O)c5ccccc5nc4s3)c2)CC1 | x | x | x | x | 5.9%
CCS(=O)(=O)C1=NN2C(=N)/C(=C\c3ccc(SCc4ccco4)o3)C(=O)N=C2S1 | u | -18.5 | u | -91.0* | u
Cc1nc(-c2ccc(C(=O)Nc3ccccc3F)cc2)cs1 | u | -60.1* | -12.5% | -20.4 | -2.6%
O=C(N/N=C/c1ccc(O)c(O)c1)N/N=C/c1ccc(O)c(O)c1 | u | -8.5 | u | -69.2* | u
O=C(CSC(=S)N1CCCC1)N/N=C/c1c(O)[nH]c(=S)[nH]c1=O | -3.4% | -1.1 | 2.8% | -51.1* | 12.5%
O=C(O)c1ccccc1OC1=NS(=O)(=O)c2ccccc21 | x | x | x | x | -3.2%
CCCn1c(=S)[nH]c2sc3c(c2c1=O)CCCC3 | 8.2% | 2.3 | 2.0% | -12.7 | -0.1%
CC1OC(OCC2OC(Oc3c(-c4ccc(O)cc4)oc4cc(O)cc(O)c4c3=O)C(O)C(O)C2O)C(O)C(O)C1O (stereo not drawn) | u | -5.6 | -0.7% | -66.6* | u
COc1cc(/C=C2\C(=O)ON=C2c2ccccc2)cc(Br)c1O | -2.9% | 6.4 | 15.6% | -85.2* | 7.7%
O=Cc1cc(N=Nc2ccc(S(=O)(=O)O)cc2)ccc1O | -5.4% | -12.3 | x | -76.2* | 6.5%
COC(=O)[C@H](C(C)C)N1CCc2nnn(Cc3ccc(C)cc3)c2-c2cc(F)ccc2S1(=O)=O | x | 1.8 | x | x | x
CC(C)NC(=O)c1ccc(C=O)cc1 | x | -0.3 | x | x | x
Cc1ccc(NC(=O)[C@@H]2CC(=O)O[C@@H]2c2ccccc2)cc1C | x | 2.4 | x | x | x
NCCCC(N)CC(=O)NCC1NC(=O)C(CO)NC(=O)C(N)CNC(=O)C(C2CCN=C(N)N2)NC(=O)C(=CNC(N)=O)NC1=O (stereo not drawn) | x | i | x | x | x
CC(=O)c1sc2nc(SCC(=O)NCCc3ccccc3)[nH]c(=O)c2c1C | -1.8% | -1.1 | 0.9% | -17.4 | 12.1%
